Records with an inconclusive call do not appear. Entries that show only a call come without a potency. The source made the active and inactive calls. Calls follow the shape of the dose curve; as a rule, active = well fitted inhibition curve with a large enough effect; inconclusive = small, poorly fitted or top-dose-only effect; inactive = flat fitted curve, though single readings scatter.
Each compound was assayed on CP260 (assay: qHTS profiling for inhibitors of Plasmodium falciparum proliferation (AID 504749; also: nearly all actives have a fitted effect of over 60% in size)). Settings: P. falciparum in erythrocytes, SYBR Green DNA, 72 h; series mostly up to 28.7 µM.
How it was run: (§1)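 Quantitative HTS: compounds pinned into medium, infected erythrocytes added (0.3% parasitemia, 2.5% hematocrit), 72 h culture at 37 C under 5% CO2. Saponin/Triton lysis with SYBR Green I, overnight RT, then fluorescence read.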
Potency is read from the fitted curve at half-maximal effect.

Structure (SMILES)	Potency
C[C@H](N)Cc1ccccc1	inactive
C[C@]12C=CC(=O)C=C1CC[C@@H]1C2CC[C@]2(C)OC(=O)CCC12 (stereo partly drawn)	inactive
OCC(O)[C@H]1O[C@@H]2O[C@H](C(Cl)(Cl)Cl)O[C@@H]2[C@H]1O (stereo partly drawn)	inactive
CC1(C)[C@@H](C=C(Cl)Cl)[C@@H]1C(=O)OCc1c(F)c(F)cc(F)c1F	inactive
CC1(C)S[C@@H]2[C@H](N)C(=O)N2C1C(=O)O (stereo partly drawn)	inactive
C=C1Nc2ccccc2C(=O)N1c1ccccc1C	inactive
CC1OC(O[C@H]2C[C@@H](O)[C@]3(CO)[C@@H]4C(CC[C@]3(O)C2)[C@@]2(O)CC[C@H](C3=CC(=O)OC3)[C@@]2(C)C[C@H]4O)C(O)C(O)C1O (stereo partly drawn)	inactive
O=[N+]([O-])OC1CO[C@H]2C(O[N+](=O)[O-])COC12 (stereo partly drawn)	inactive
CCOC(=O)/C=C(C)/C=C/CC(C)CCCC(C)C (stereo not drawn)	inactive
[S]=[Sb][S][Sb]=[S]	inactive
CN1C2CCC1C(C(=O)O)C(OC(=O)c1ccccc1)C2 (stereo not drawn)	inactive
C[C@@H]1CC[C@H]2[C@@H](C)C(=O)O[C@@H]3OC4(C)CC[C@@H]1C32OO4 (stereo partly drawn)	10 nM (active)
Cc1ccc2c(c1)[C@@H]1CN(C)CC[C@H]1N2	inactive
Nc1nc(O)c(-c2ccccc2)o1	inactive
C=CC[N+]1(C)CCC23c4c5ccc(O)c4O[C@H]2C(=O)CC[C@@]3(O)C1C5 (stereo partly drawn)	inactive
OC[C@@H](O)[C@H]1O[C@@H]2OC(C(Cl)(Cl)Cl)O[C@H]2[C@H]1O (stereo partly drawn)	inactive
Cc1cc(C)cc(C(=O)OC2CC3CCC(C2)N3C)c1 (stereo not drawn)	inactive
CCCN1CCCC2Cc3nc(N)ncc3CC21 (stereo not drawn)	inactive
COc1ccc2c3c1O[C@H]1[C@@H](O)C=C[C@H]4C(C2)NCCC341 (stereo partly drawn)	inactive
CCCCCC(O)C1C(=O)OC(C)C(O)\C=C/C=C\C=C/C=C\C=C(\C)C(O)C(O)C(O)CC(O)CC(O)CC(O)CC(O)CC1O (stereo not drawn)	inactive
CCCCCc1cc(O)c2c(c1)OC(C)(C)C1CC=C(C)CC21 (stereo not drawn)	1780 nM (active)

These compounds were tested on CP262 in the same assay as above. Settings: P. falciparum in erythrocytes, SYBR Green DNA, 72 h; series mostly up to 28.7 µM.
How it was run: as §1

Structure (SMILES)	Potency
C[C@H](N)Cc1ccccc1	inactive
C[C@]12C=CC(=O)C=C1CC[C@@H]1C2CC[C@]2(C)OC(=O)CCC12 (stereo partly drawn)	inactive
OCC(O)[C@H]1O[C@@H]2O[C@H](C(Cl)(Cl)Cl)O[C@@H]2[C@H]1O (stereo partly drawn)	inactive
CC1(C)[C@@H](C=C(Cl)Cl)[C@@H]1C(=O)OCc1c(F)c(F)cc(F)c1F	inactive
CC1(C)S[C@@H]2[C@H](N)C(=O)N2C1C(=O)O (stereo partly drawn)	inactive
C=C1Nc2ccccc2C(=O)N1c1ccccc1C	inactive
CC1OC(O[C@H]2C[C@@H](O)[C@]3(CO)[C@@H]4C(CC[C@]3(O)C2)[C@@]2(O)CC[C@H](C3=CC(=O)OC3)[C@@]2(C)C[C@H]4O)C(O)C(O)C1O (stereo partly drawn)	inactive
O=[N+]([O-])OC1CO[C@H]2C(O[N+](=O)[O-])COC12 (stereo partly drawn)	inactive
CCOC(=O)/C=C(C)/C=C/CC(C)CCCC(C)C (stereo not drawn)	inactive
[S]=[Sb][S][Sb]=[S]	inactive
CN1C2CCC1C(C(=O)O)C(OC(=O)c1ccccc1)C2 (stereo not drawn)	inactive
C[C@@H]1CC[C@H]2[C@@H](C)C(=O)O[C@@H]3OC4(C)CC[C@@H]1C32OO4 (stereo partly drawn)	13.5 nM (active)
Cc1ccc2c(c1)[C@@H]1CN(C)CC[C@H]1N2	inactive
Nc1nc(O)c(-c2ccccc2)o1	inactive
C=CC[N+]1(C)CCC23c4c5ccc(O)c4O[C@H]2C(=O)CC[C@@]3(O)C1C5 (stereo partly drawn)	inactive
OC[C@@H](O)[C@H]1O[C@@H]2OC(C(Cl)(Cl)Cl)O[C@H]2[C@H]1O (stereo partly drawn)	inactive
CCCCCCC(=O)O[C@H]1CC[C@H]2[C@@H]3CCC4CC(=O)C=C(C)[C@]4(C)[C@H]3CC[C@]12C (stereo partly drawn)	inactive
Cc1cc(C)cc(C(=O)OC2CC3CCC(C2)N3C)c1 (stereo not drawn)	inactive
CCCN1CCCC2Cc3nc(N)ncc3CC21 (stereo not drawn)	inactive
COc1ccc2c3c1O[C@H]1[C@@H](O)C=C[C@H]4C(C2)NCCC341 (stereo partly drawn)	inactive
CCCCCC(O)C1C(=O)OC(C)C(O)\C=C/C=C\C=C/C=C\C=C(\C)C(O)C(O)C(O)CC(O)CC(O)CC(O)CC(O)CC1O (stereo not drawn)	inactive
CCCCCc1cc(O)c2c(c1)OC(C)(C)C1CC=C(C)CC21 (stereo not drawn)	4260 nM (active)
